The target of assay [1] is human Retinoid X Receptor beta (RXRb), RXRB (gene 6257) (UniProt P28702). Briefly: ATG_RXRb_TRANS: Attagene TRANS-FACTORIAL HepG2 Assay for human Retinoid X Receptor beta (RXRb) (AID 2283013; active = hit-call score of the fitted dose curve at least 0.9, where 1 is the maximum). The procedure, abridged:
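Chimeric receptor-Gal4 activity was assessed in transiently transfected human HepG2 cells after 24 h exposure. Transcripts from GAL4-UAS reporters were quantified by fluorescent RT-PCR and capillary electrophoresis, with DMSO as negative control and baseline.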

Read-out in assay [2]: E-selectin (Homo sapiens) (UniProt P16581)
Briefly: BSK_3C_Eselectin: BioMAP Diversity Plus: 3C Assay for Eselectin Biomarker Activity (AID 2283015).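 For outcome: cell surface E-selectin protein quantified by ELISA 24 h after dosing.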 The conditions noted are these: primary human endothelial cells (HUVEC); actives raise or lower the signal. The method, boiled down: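 Primary human umbilical vein endothelial cells (3C system) were dosed with chemical and cell-surface E-selectin measured by ELISA 24 h later. Bidirectional curve fitting used DMSO as negative control and baseline.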

Read-out in assay [3]: Interleukin-1 alpha (IL1a), IL1A (gene 3552)
Briefly: BSK_BE3C_IL1a: BioMAP Diversity Plus: BE3C Assay for Interleukin-1 alpha (IL1a) Biomarker Activity (AID 2283016). The conditions noted are these: primary human bronchial epithelial cells; actives raise or lower the signal. The method, boiled down:
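Signal from IL-1a ELISA, taken 24 h after chemical dosing of human bronchial epithelial cells, is compared with DMSO as baseline using bidirectional curve fitting.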

Read-out in assay [4]: Monocyte Chemoattractant Protein-1 (MCP1), CCL2 (gene 6347)
Briefly: BSK_3C_MCP1: BioMAP Diversity Plus: 3C Assay for Monocyte Chemoattractant Protein-1 (MCP1) Biomarker Activity (AID 2283017). The conditions noted are these: primary human endothelial cells (HUVEC); actives raise or lower the signal. The procedure, abridged:
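Primary human umbilical vein endothelial cells (3C system) were exposed to test chemical for 24 h, after which MCP-1 was quantified by ELISA. Activity was fitted bidirectionally against DMSO as negative control and baseline.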

Read-out in assay [5]: Monocyte Chemoattractant Protein-1 (MCP1), CCL2 (gene 6347)
Briefly: BSK_4H_MCP1: BioMAP Diversity Plus: 4H Assay for Monocyte Chemoattractant Protein-1 (MCP1) Biomarker Activity (AID 2283018). The conditions noted are these: primary human endothelial cells (HUVEC); actives raise or lower the signal. The procedure, abridged: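 Endothelial cells from umbilical vein were treated with test chemical, then after 24 h MCP-1 levels were quantified by ELISA; endpoint values came from bidirectional fitting with DMSO as baseline of activity.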

Read-out in assay [6]: Human Leukocyte Antigen - DR isotype (HLADR), HLA-DRA (gene 3122)
Briefly: BSK_3C_HLADR: BioMAP Diversity Plus: 3C Assay for Human Leukocyte Antigen - DR isotype (HLADR) Biomarker Activity (AID 2283019). The conditions noted are these: primary human endothelial cells (HUVEC); actives raise or lower the signal. The procedure, abridged: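 Primary human umbilical vein endothelial cells (3C system) were dosed with compound and cell-surface HLA-DR was quantified by ELISA at 24 h. Activity was fitted bidirectionally against DMSO as negative control and baseline.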

Read-out in assay [7]: Interleukin-8 (IL8), CXCL8 (gene 3576)
Briefly: BSK_3C_IL8: BioMAP Diversity Plus: 3C Assay for Interleukin-8 (IL8) Biomarker Activity (AID 2283020). The conditions noted are these: primary human endothelial cells (HUVEC); actives raise or lower the signal. The method, boiled down:
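Endothelial primary cells of human umbilical vein origin are dosed with chemical; after 24 h the IL-8 biomarker is measured by ELISA, and concentration–response is fitted in both directions versus DMSO.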

Assay [8] deals with human Vitamin D Receptor (VDR), VDR (gene 7421) (UniProt P11473). Briefly: ATG_VDR_TRANS: Attagene TRANS-FACTORIAL HepG2 Assay for human Vitamin D Receptor (VDR) (AID 2283022; active = hit-call score of the fitted dose curve at least 0.9, where 1 is the maximum). The method, boiled down:
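HepG2 cells were transiently transfected with multiple GAL4-UAS reporter units, so signal reflects exogenous chimeric receptor-Gal4 activity. After 24 h compound exposure, reporter mRNA was measured by RT-PCR, fluorescent labelling and capillary electrophoresis, fitted for gain of signal versus DMSO.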

The nature of assay [9]: BSK_3C_SRB: Viability Assessment in the BioMAP Diversity Plus: 3C Assay (AID 2283023).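 Note: fitted both ways against DMSO so a hit may be signal rise or drop.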 The conditions noted are these: primary human endothelial cells (HUVEC). The method, boiled down: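 Primary human umbilical vein endothelial cells in the 3C system were read 24 h after compound dosing. Total protein was stained with 0.1% sulforhodamine B after 10% TCA fixation and read at 560 nm, with bidirectional fitting against DMSO as baseline.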

Read-out in assay [10]: Matrix Metallopeptidase 1 (MMP1), MMP1 (gene 4312)
Briefly: BSK_BE3C_MMP1: BioMAP Diversity Plus: BE3C Assay for Matrix Metallopeptidase 1 (MMP1) Biomarker Activity (AID 2283024). The conditions noted are these: primary human bronchial epithelial cells; actives raise or lower the signal. The method, boiled down: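 MMP1 signal, measured by ELISA after a 24 h chemical exposure of human primary bronchial epithelial cells, is analysed with bidirectional fitting using DMSO as negative control.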

The nature of assay [11]: BSK_3C_Vis: BioMAP Diversity Plus: 3C Assay for Morphology Visualization (AID 2283025).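 Note: fitted both ways so gain or loss versus DMSO counts.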 The conditions noted are these: primary human endothelial cells (HUVEC). The method, boiled down: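 Morphology read by light microscopy serves as a background control for the multiplexed 3C assay in human umbilical vein endothelial cells, taken 24 h after dosing, with DMSO as the negative control and bidirectional curve fitting.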

Read-out in assay [12]: Pselectin, SELP (gene 6403)
Briefly: BSK_4H_Pselectin: BioMAP Diversity Plus: 4H Assay for Pselectin Biomarker Activity (AID 2283026). The conditions noted are these: primary human endothelial cells (HUVEC); actives raise or lower the signal. The procedure, abridged: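 Endothelial primary cells (human umbilical vein) are dosed, incubated 24 h, and assayed for surface P-selectin by ELISA; responses in either direction are fitted relative to the DMSO negative control.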

Assay [13] is described as follows: BSK_4H_SRB: Viability Assessment in the BioMAP Diversity Plus: 4H Assay (AID 2283027).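 For AC50: curves fitted both ways versus DMSO so AC50 may be loss or gain.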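 Note: cells exposed to compound for 24 h before staining.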 The conditions noted are these: primary human endothelial cells (HUVEC). The procedure, abridged: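 Cytotoxicity readout: sulforhodamine B (0.1%) staining of total protein after 10% TCA fixation, measured at 560 nm in human umbilical vein endothelium at 24 h. DMSO set the baseline; fitting was bidirectional.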

Read-out in assay [14]: Thrombomodulin, THBD (gene 7056)
Briefly: BSK_3C_Thrombomodulin: BioMAP Diversity Plus: 3C Assay for Thrombomodulin Biomarker Activity (AID 2283029). The conditions noted are these: primary human endothelial cells (HUVEC); actives raise or lower the signal. The method, boiled down: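 Endothelial cells from umbilical vein are dosed with test chemical and incubated 24 h. Thrombomodulin is then quantified by ELISA, with DMSO serving as negative control and activity baseline.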

Read-out in assay [15]: Urokinase-type plasminogen activator receptor (uPAR), PLAUR (gene 5329)
Briefly: BSK_4H_uPAR: BioMAP Diversity Plus: 4H Assay for Urokinase-type plasminogen activator receptor (uPAR) Biomarker Activity (AID 2283030). The conditions noted are these: primary human endothelial cells (HUVEC); actives raise or lower the signal. The method, boiled down:
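Primary human umbilical vein endothelial cells were exposed to chemical for 24 h before cell-surface uPAR was quantified by ELISA. Activity was fitted bidirectionally against the DMSO negative control baseline.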

Assay [16] in a line: BSK_BE3C_SRB: Viability Assessment in the BioMAP Diversity Plus: BE3C Assay (AID 2283028).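 For AC50: fitted both ways so AC50 may mark signal gain or loss versus DMSO.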 The conditions noted are these: primary human bronchial epithelial cells. The procedure, abridged: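 Human primary bronchial epithelial cells were exposed to test chemicals for 24 h. Total protein in parallel cultures was then measured by staining with 0.1% sulforhodamine B after 10% TCA fixation, with absorbance read at 560 nm. Activity was fitted bidirectionally against DMSO.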

Assay [17] addresses human Thyroid Receptor alpha (THRa1), THRA (gene 7067) (UniProt P10827). Briefly: ATG_THRa1_TRANS: Attagene TRANS-FACTORIAL HepG2 Assay for human Thyroid Receptor alpha (THRa1) (AID 2283014; active = hit-call score of the fitted dose curve at least 0.9, where 1 is the maximum). The procedure, abridged:
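HepG2 cells transiently transfected with multiplexed GAL4-UAS reporter units for exogenous chimeric THRa1-Gal4; reporter mRNA measured 24 h after dosing by RT-PCR, 6-FAM labelling, HpaI digestion and capillary electrophoresis. Gain-of-signal fitted versus DMSO baseline.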

Read-out in assay [18]: Monokine induced gamma interferon (MIG), CXCL9 (gene 4283)
Briefly: BSK_3C_MIG: BioMAP Diversity Plus: 3C Assay for Monokine induced gamma interferon (MIG) Biomarker Activity (AID 2283021).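 For AC50: MIG protein level measured by immunoassay in the treated endothelial cultures.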 The conditions noted are these: primary human endothelial cells (HUVEC); actives raise or lower the signal. The method, boiled down: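 Endothelial primary cells (human umbilical vein) are dosed with test chemical in the 3C system. MIG levels are measured by ELISA at 24 h and fitted in both directions relative to DMSO.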

Records with an inconclusive call do not appear. The source made the active and inactive calls. Rule for the calls, unless noted: active = hit-call score of the fitted dose curve at least 0.9, where 1 is the maximum; inactive = score below 0.9.

In PubChem BioAssay (EPA / NIEHS) one finds outcome and AC50 data, which are given here for five compounds.

In general, AC50 refers to the concentration giving half of the maximal activity seen.

human Vitamin D Receptor (VDR), VDR (gene 7421), sequence (P11473 whole entry, looked up, the tested form may be a part): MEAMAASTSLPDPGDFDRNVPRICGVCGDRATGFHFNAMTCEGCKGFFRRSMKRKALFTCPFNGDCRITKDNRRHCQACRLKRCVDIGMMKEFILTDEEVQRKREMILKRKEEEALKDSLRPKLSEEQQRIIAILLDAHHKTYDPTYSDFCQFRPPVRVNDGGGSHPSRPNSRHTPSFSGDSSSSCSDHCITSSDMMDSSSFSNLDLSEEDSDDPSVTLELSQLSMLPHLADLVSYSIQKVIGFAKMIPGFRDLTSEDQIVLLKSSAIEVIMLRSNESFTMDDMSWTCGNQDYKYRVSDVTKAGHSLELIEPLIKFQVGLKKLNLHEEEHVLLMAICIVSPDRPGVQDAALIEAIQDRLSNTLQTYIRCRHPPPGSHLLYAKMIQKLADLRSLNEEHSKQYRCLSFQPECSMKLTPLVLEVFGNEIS
E-selectin (Homo sapiens), sequence (P16581 whole entry, looked up): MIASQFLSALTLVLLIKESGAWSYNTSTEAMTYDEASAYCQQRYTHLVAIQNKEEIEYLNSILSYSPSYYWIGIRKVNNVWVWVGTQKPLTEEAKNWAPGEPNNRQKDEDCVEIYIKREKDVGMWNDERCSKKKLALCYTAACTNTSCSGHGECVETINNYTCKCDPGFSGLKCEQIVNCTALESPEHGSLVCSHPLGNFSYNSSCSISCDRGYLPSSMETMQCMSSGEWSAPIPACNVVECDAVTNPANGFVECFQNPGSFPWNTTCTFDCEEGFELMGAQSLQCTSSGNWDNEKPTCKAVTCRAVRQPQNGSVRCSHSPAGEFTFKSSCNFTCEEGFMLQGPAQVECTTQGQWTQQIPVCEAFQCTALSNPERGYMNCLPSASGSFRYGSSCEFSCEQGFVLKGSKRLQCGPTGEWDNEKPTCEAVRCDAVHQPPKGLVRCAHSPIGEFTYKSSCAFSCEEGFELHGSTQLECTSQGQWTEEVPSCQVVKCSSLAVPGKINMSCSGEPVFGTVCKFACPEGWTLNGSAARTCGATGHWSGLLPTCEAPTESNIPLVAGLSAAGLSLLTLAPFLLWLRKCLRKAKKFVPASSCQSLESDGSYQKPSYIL
human Retinoid X Receptor beta (RXRb), RXRB (gene 6257), sequence (P28702 whole entry, looked up, the tested form may be a part): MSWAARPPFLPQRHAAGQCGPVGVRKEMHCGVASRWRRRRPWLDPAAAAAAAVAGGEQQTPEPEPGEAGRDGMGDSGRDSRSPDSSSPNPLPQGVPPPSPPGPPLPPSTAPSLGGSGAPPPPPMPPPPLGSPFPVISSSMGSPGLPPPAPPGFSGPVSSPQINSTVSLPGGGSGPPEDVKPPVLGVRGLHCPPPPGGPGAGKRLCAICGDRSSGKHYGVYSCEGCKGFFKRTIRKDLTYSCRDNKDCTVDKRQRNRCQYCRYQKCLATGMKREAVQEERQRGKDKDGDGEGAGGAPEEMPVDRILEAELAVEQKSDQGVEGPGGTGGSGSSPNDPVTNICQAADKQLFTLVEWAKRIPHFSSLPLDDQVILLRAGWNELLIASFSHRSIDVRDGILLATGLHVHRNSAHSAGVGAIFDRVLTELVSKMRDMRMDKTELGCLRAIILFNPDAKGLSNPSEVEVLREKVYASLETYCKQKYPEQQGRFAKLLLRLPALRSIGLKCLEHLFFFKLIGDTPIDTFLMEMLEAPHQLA
human Thyroid Receptor alpha (THRa1), THRA (gene 7067), sequence (P10827 whole entry, looked up, the tested form may be a part): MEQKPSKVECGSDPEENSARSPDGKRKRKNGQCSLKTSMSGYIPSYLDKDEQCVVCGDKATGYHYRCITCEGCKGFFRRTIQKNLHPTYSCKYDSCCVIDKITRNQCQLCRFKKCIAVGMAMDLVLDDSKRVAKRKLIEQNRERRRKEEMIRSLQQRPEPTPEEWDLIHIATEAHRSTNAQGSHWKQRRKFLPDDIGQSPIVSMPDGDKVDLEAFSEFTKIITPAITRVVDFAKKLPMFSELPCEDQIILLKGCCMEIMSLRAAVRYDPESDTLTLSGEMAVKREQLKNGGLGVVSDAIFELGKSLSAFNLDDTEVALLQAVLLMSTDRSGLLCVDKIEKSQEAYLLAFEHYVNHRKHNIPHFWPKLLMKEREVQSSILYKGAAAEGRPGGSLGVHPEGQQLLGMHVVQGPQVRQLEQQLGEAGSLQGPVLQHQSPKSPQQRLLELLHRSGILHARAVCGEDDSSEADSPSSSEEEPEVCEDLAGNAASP

As for `CCCCCCCC=O`, the compound was classed as inactive in assay [1], in [2], in [3], in assay [4], in assay [5] and in [6]. For the same compound, the outcome in [7], in assay [8], in [9], in assay [10], in [11] and in assay [12] was inactive. Also, the outcome in assay [13], in assay [14] and in [15] was inactive.

Consider `Oc1ccc2c(c1)OC[C@@H](N1CCC(O)(c3ccc(F)cc3)CC1)[C@H]2O`, for which the compound was classed as inactive in assay [1], in assay [2], in assay [3], in assay [4], in assay [5] and in assay [6]. Also, the outcome in assay [7], in assay [9], in assay [10], in assay [11], in assay [12] and in [13] was inactive. The result in assay [16], in [14] and in [15] was inactive.

Regarding `CCCCCCCCCCO`, the result in assay [2], in assay [3], in assay [4], in assay [5], in assay [6] and in assay [7] was inactive. Also, the compound was called inactive in [8], in assay [10], in [11], in assay [12], in assay [13] and in assay [16]. For the same compound, the outcome in assay [14] and in [15] was inactive.

`COc1cc(-c2nc(NC(=O)c3cc4cc(C)cc(C)c4n3CC(=O)O)sc2CCC2CCCCC2)c(OC)cc1Cl`: the compound was classed as inactive in [17] and in [8]. Moreover, the AC50 was 5.53 µM (active) in [2]; 3.38 µM (active) in [3]; 2.91 µM (active) in [4]; 5.38 µM (active) in [5]; 3.08 µM (active) in assay [6]; 5.83 µM (active) in assay [7]. Besides, the concentration at half-maximal activity (AC50) in [18] was 5.26 µM (active); in assay [9] it was 2.92 µM (active); in [10] it was 4.37 µM (active); in assay [11], 4.08 µM (active); in assay [12] it was 3.63 µM (active); in assay [13] it was 4.62 µM (active). Also, the half-maximal activity concentration (AC50) was 3.12 µM (active) in assay [16], 23.6 µM (active) in [14] and 4.62 µM (active) in assay [15].

Regarding `COc1ccc(S(=O)(=O)N2C(=O)[C@@](c3ccccc3OC)(N3C[C@H](O)C[C@H]3C(=O)N(C)C)c3cc(Cl)ccc32)c(OC)c1`, the outcome in assay [2], in [3], in assay [5], in [18], in [8] and in assay [10] was inactive. The result in [12] and in [14] was inactive. The AC50 in assay [4] was 20 µM (active); in assay [6], 32.6 µM (active); in [7] it was 31.5 µM (active); in assay [11], 39 µM (active); in assay [13], 29.3 µM (active); in assay [15] it was 8.31 µM (active).
